Screens as filed in PubChem BioAssay.
MCF10A rerep = inducers of DNA re-replication in MCF 10A breast cells; MCF 10A DNA re-replication, Hoechst nuclear intensity, 48 h; Potency, µM (titrated, usually from 46.1 µM), for the others: at the top dose activity, positive = re-replication, hits mostly activators; 350,000 tested, 2.9% active; AID 624296; note: % of control where 0% means no effect; nearly all actives have a fitted effect of over 50% in size
HT1080 IDH1KD tx = HT-1080 IDH1 knockdown cell toxicity (counter line). HT-1080 IDH1 knockdown viability, ATP luminescence, 48 h. Potency, µM (series often up to 46.1 µM), inactives show at the top dose activity, negative = toxicity, most hits filed as cytotoxic. 360,000 tested, 2% active;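 note: 0% = DMSO wells and -100% = cell-free medium wells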
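Assay cells: HT-1080 with IDH1 knockdown, 750 per well, RPMI/5% FBS. Exposure: 48 h at 37 °C following 2 h pre-incubation. Read: CellTiter-Glo luminescence; fitted concentration-response, curve class assigned.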
KB-V1 MDR tox = kills drug-selected multidrug resistant KB-V1 cells; KB-V1 MDR cells viability, CellTiter-Glo, 72 h; Potency, µM (highest dose often 46.1 µM), most hits filed as cytotoxic; 400,000 tested, 3.4% active; note: % is set by controls: 0 for no effect and ±100 for the full control effect; nearly all actives have a fitted effect of over 60% in size
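Cells of the MDR subline KB-V1 are plated, dosed with compound at multiple concentrations, and incubated 72 h at 37 degrees C; CellTiter-Glo is then added and luminescence read after 10 min.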
SW480 rerep = inducers of DNA re-replication in SW480 colon cancer cells | SW480 DNA re-replication, Hoechst DNA content imaging, 48 h | Potency, µM (series often up to 46.1 µM), inactives show at the top dose re-replication activation, usual class: activators | 340,000 tested, 1.8% active | AID 624297; note: % of control where 0% means no effect; nearly all actives have a fitted effect of over 55% in size
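250 cells/well; 23 nL cpd via pin tool; 48 hr, 37 C, 5% CO2; Hoechst 40 min; imager read of total nuclear intensity, ex 405/em 500-530 nm.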
HT1080NT lethal = kills 2HG-producing HT-1080-NT fibrosarcoma cells; HT-1080-NT fibrosarcoma viability, CellTiter-Glo ATP luminescence, 48 h; Potency, µM (top dose mostly 46.1 µM), without a hit: at the top dose activity, negative = less viability, actives largely listed as cytotoxic; 360,000 tested, 1.6% active; AID 686970;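 note: NT is the 2HG producing partner of a matched IDH1 knockdown line; 0% = DMSO-treated cells and -100% = media-only wells without cells; nearly all actives have a fitted effect of over 55% in size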
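HT-1080-NT; 750 cells/well; 5% FBS RPMI; 48 h compound, 37 degrees C; CellTiter-Glo luminescence; curve fitting and curve-class assignment.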
KB-3-1 cytotox = KB-3-1 parental cell cytotoxicity | KB-3-1 viability, CellTiter-Glo ATP luminescence, 72 h | Potency, µM (doses to about 46.1 µM), hits mostly cytotoxic | 400,000 tested, 1.4% active | AID 1347075; note: % is set by controls: 0 for no effect and ±100 for the full control effect; nearly all actives have a fitted effect of over 60% in size
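Using CellTiter-Glo luminescence, growth of non-resistant KB-3-1 adenocarcinoma cells is assessed 72 h after pin-tool compound addition at 37 °C. Normalized responses across the concentration series yield fitted curves.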
The depositor's hits bear a star; i = inactive; ? = inconclusive; · = no result shown; [ ] = remark or other dose. Compounds with a hit are over-represented: about 8% of the library has one in this group of screens. Calls come from the whole dose curve; as a rule, active = well fitted curve in the direction sought with a large enough effect; inconclusive = small, poorly fitted or top-dose-only effect, or another doubt; inactive = no such curve, though single readings can be large; an effect the other way counts as inactive or inconclusive. Potency is the fitted concentration of half-maximal effect.

SMILES	MCF10A rerep	HT1080 IDH1KD tx	KB-V1 MDR tox	SW480 rerep	HT1080NT lethal	KB-3-1 cytotox
Nc1c(C(=O)NCCc2ccccc2)c2nc3ccccc3nc2n1CCN1CCOCC1	1.3%	?	23.1µM*	7.8%	17.8µM*	i
O=C1CC23c4ccccc4N4C(=O)CC5OCC=C6CN1C2CC6C5C43 (centres undefined)	0.6%	11.4%	14.6µM*	0.2%	11.1%	i
CC(C)Cc1[nH]c(=O)c(C#N)c2c1CCC2	22.7%	0.2%	i	-5.6%	1.6%	i
CN1CC(C(=O)c2ccc(F)cc2)C(c2c(F)cccc2Cl)C1 (centres undefined)	-2.8%	11.4%	i	-5.2%	11.8%	i
CCOC(=O)c1ccc(-[n+]2c(-c3ccccc3)cc(-c3ccccc3)cc2-c2ccccc2)cc1	?	23.1µM*	i	?	18.4µM*	i
Cn1c(=O)c2c(ncn2CCCl)n(C)c1=O	-5.8%	0.7%	i	-2.9%	0.0%	i
COc1ccc(Cn2c(O)c(C=NCCN3CCOCC3)c(=O)[nH]c2=O)cc1	6.9%	9.3%	i	9.6%	11.6%	i
C[C@]12CC[C@H](O)CC1=CCC1C2CC[C@@]2(C)C1C[C@@H](O)[C@@H]2O (some centres undefined)	-0.3%	2.8%	i	3.8%	3.7%	i
CC(C)COP(=O)(c1ccc(N(C)C)cc1)C(Nc1ccccc1)c1ccccc1 (centres undefined)	?	-5.8%	?	?	-11.5%	?
O=C(CNC(=O)OCc1ccccc1)Nc1ccc(Br)cc1C(=O)c1ccccc1	?	?	10.3µM*	5.0%	?	?
O=P1(Oc2ccccc2)CC=C[C@H](COCc2ccccc2)O1 (some centres undefined)	-13.3%	-0.7%	i	-11.9%	0.5%	i
CCCCn1nnnc1C(c1cccc2ccccc12)N1CCC2(CC1)C(=O)NCN2c1ccccc1 (centres undefined)	·	?	20.6µM*	·	?	?
Clc1ccc(CC[C@H](Cn2ccnc2)Sc2c(Cl)cccc2Cl)cc1	11.0%[20.6 µM]	·	·	-3.9%[20.6 µM]	·	·
COCCCn1c(N)c(C(=O)NCCC(C)C)c2nc3ccccc3nc21	?	?	23.1µM*	?	-22.2%	?
Cc1cccc(Cn2cccc(C(=O)Nc3nc4ccccc4s3)c2=O)c1	·	·	i	·	·	i
CC1CCCC(C)N1/N=C/c1c[nH]c2ccc(Br)cc12 (centres undefined)	?	?	i	?	20.6µM*	?
C(#CCN1CCOCC1)COC/C=C/c1ccccc1	1.2%	2.2%	20.6µM*	76.8%	-3.6%	i
CCOC(=O)[C@]12Cc3cc4ccccc4cc3[C@H]1N(Cc1ccccc1)C(=O)c1ccccc12	·	14.6µM*	?	·	16.4µM*	5.17µM*
CC1CC[C@@]2(NC1)OC1CC3C4CC[C@@H]5CC(O)CC[C@@]5(C)C4CC[C@]3(C)C1C2C (some centres undefined)	13.8%	·	·	-2.8%	·	·
CC(C)CCn1c(N)c(C(=O)OCC2CCCO2)c2nc3ccccc3nc21 (centres undefined)	?	20.6µM*	?	16.6%	?	i
O=c1[nH]c(=S)n(CCC2=CCCCC2)c(O)c1/C=N/N1CCOCC1	18.4µM*	-17.3%	i	?	1.8%	i
CC(=O)OC[C@]12CCC(C)=C[C@H]1O[C@@H]1[C@H](O)[C@@H](OC(C)=O)[C@@]2(C)[C@]12CO2	9.4%	0.206µM*	?	?	?	?
O=C(C(=O)N1CCC2(CC1)OCCO2)c1c[nH]c2ccccc12	15.2%	-2.2%	i	?	-4.5%	i
Cc1cccc(C2=NCC(=O)N(CC(=O)NCc3ccco3)c3sc4c(c32)CCCC4)c1	-1.0%	?	23.1µM*	1.0%	?	i
COc1ccc(CCNC(=O)c2c(N)n(CCN3CCOCC3)c3nc4ccccc4nc23)cc1OC	6.7%	?	?	-2.4%	?	i
SMILES	MCF10A rerep	HT1080 IDH1KD tx	KB-V1 MDR tox	SW480 rerep	HT1080NT lethal	KB-3-1 cytotox
CCOC(=O)c1ccc2[nH]c(-c3ccc(S(=O)(=O)F)cc3)cc(=O)c2c1	3.2%	6.1%	i	-0.2%	3.9%	i
CC1([N+](=O)[O-])COP(=O)(Nc2cccc(Cl)c2)OC1 (centres undefined)	-1.7%	7.2%	i	1.6%	5.3%	i
O=c1[nH]c2ccccc2n1C1CCN(C(CCc2ccccc2)c2nnnn2-c2ccc3c(c2)OCCO3)CC1 (centres undefined)	·	14.6µM*	23.1µM*	·	13µM*	?
CCCCn1c(=O)c(C(=O)NCCc2ccccc2)c(O)c2ccccc21	18.4µM*	-0.1%	i	-38.7%	-0.3%	i
CCc1ccc(OCCCN=C(C)c2c(O)n(C)c(=O)n(C)c2=O)cc1	18.9%	?	?	-4.7%	-6.2%	i
COc1ccc2[nH]c(C)c(CCNCc3cccnc3)c2c1	1.3%	-3.2%	i	-5.1%	0.3%	i
O=C1NC(=O)C2(Cc3ccccc3N3CCCC32)C(=O)N1c1ccc(Cl)cc1 (centres undefined)	20.6µM*	-4.2%	i	0.5%	?	?
Cc1ccc(/C=C2\C(=O)NC(=S)N(c3ccc(F)cc3)C2=O)s1	?	?	?	10.3%	?	i
O=C(CCl)c1ccc(Oc2ccc(C(=O)CCl)cc2)cc1	26.6µM*	·	·	17.7%	·	·
COCC(C)OC(=O)c1c(N)n(Cc2ccco2)c2nc3ccccc3nc12 (centres undefined)	0.5%	-11.9%	i	3.7%	-2.9%	i
COc1ccc(CCNC(=O)c2c(N)n(CCN3CCOCC3)c3nc4ccccc4nc23)cc1	?	5.1%	?	16.4µM*	-1.3%	?
CCCCn1c(/N=C/c2c[nH]c3ccccc23)nc2ccccc21	11.6µM*	?	i	18.4µM*	?	i
COc1ccc(-c2nn(-c3ccccc3)cc2C(=O)N2c3ccc(C)cc3C3CN(C)CCC32)cc1 (centres undefined)	?	23.1µM*	i	2.4%	·	i
C=CCn1c(O)c(C(CC)=Nc2ccc(N(C)C)cc2)c(=O)[nH]c1=O	-5.9%	-3.3%	?	?	-0.2%	i
Cc1cc(Cl)ccc1C(=O)C1CCCN(Cc2ccon2)C1 (centres undefined)	0.5%	1.3%	16.4µM*	-12.2%	0.0%	i
COc1ccc(Cn2c(N)c(C(=O)NCc3ccco3)c3nc4ccccc4nc32)cc1	10µM*	-23.6%	i	2.31µM*	-19.1%	?
C=CCc1cc(C=C2C(=O)NC(=O)NC2=O)cc(OC)c1OCc1ccc(C(=O)O)cc1	?	7.9%	i	-33.9%	-5.5%	i
O=C1C(=Cc2cn(-c3ccccc3)nc2-c2ccc(OCc3ccc(Cl)cc3)cc2)SC(=S)N1CCS(=O)(=O)O	·	-23.3%	?	·	?	8.2µM*
O=P(OCC(F)(F)C(F)F)(N1CCOCC1)N1CCOCC1	1.5%	13.3%	?	-4.5%	11.0%	i
